How the values were obtained:
Experiment in all cases: DAPPL (digital affinity profiling via proximity ligation, sequencing); 10 mM Tris-HCl pH 7.5, 50 mM NaCl, 1 mM DTT, 4% glycerol, room temperature, 30 min; GST-TFs on glutathione beads, 16-mer random dsDNA library, 0.1% formaldehyde crosslink after washing; high values mean tight binding
FEV = target: T1, FEV (Homo sapiens, UniProt Q99581 1-238); conditions: protein: recombinant; tags: N-terminal GST; dsDNA, one strand shown
T1 sequence: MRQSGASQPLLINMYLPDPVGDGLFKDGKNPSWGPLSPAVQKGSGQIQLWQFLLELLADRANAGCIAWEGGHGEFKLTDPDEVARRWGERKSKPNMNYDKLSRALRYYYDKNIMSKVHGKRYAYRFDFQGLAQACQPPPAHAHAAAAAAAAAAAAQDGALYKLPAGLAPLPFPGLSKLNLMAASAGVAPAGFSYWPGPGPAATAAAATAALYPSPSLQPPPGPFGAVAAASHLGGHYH
How it was run: (§1)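 After expression in yeast as GST fusions, human transcription factors were bound to glutathione beads, DNA-barcoded and mixed with a tag-only sample. The pools were incubated with 200 nmole of a 16-mer random double-stranded DNA library in Tris/NaCl/DTT/glycerol buffer (30 min, room temperature), washed and crosslinked with 0.1% formaldehyde. Proximity ligation with BsaI/T4 ligase ran for 1 h at 37 °C, before PCR amplification and sequencing on an Illumina NextSeq500. Binding signal is a hexamer's read frequency for a factor divided by its frequency for the tag-only sample.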

ETV5 = ETV5 (Homo sapiens, UniProt P41161 1-510); conditions: protein: recombinant; tags: N-terminal GST; dsDNA, one strand shown
Chain of ETV5 (P41161 whole entry): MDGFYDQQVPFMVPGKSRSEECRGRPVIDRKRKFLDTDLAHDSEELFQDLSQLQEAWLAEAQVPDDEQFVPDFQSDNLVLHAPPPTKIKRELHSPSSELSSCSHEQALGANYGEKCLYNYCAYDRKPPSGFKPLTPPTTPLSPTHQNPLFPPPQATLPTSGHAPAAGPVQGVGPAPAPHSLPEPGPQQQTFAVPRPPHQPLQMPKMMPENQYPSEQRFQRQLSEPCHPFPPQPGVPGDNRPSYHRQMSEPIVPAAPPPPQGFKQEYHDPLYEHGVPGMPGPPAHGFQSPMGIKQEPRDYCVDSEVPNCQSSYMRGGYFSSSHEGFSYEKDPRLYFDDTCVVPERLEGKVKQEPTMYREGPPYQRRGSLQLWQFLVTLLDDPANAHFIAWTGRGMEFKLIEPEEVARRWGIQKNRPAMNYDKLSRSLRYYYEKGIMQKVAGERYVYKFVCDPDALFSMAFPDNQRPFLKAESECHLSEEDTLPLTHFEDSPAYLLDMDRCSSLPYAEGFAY
How it was run: as §1

HSF1 = HSF1 (Homo sapiens, UniProt Q00613 1-529); conditions: protein: recombinant; tags: N-terminal GST; chain copies: 3; dsDNA, one strand shown
Chain of HSF1 (Q00613 whole entry): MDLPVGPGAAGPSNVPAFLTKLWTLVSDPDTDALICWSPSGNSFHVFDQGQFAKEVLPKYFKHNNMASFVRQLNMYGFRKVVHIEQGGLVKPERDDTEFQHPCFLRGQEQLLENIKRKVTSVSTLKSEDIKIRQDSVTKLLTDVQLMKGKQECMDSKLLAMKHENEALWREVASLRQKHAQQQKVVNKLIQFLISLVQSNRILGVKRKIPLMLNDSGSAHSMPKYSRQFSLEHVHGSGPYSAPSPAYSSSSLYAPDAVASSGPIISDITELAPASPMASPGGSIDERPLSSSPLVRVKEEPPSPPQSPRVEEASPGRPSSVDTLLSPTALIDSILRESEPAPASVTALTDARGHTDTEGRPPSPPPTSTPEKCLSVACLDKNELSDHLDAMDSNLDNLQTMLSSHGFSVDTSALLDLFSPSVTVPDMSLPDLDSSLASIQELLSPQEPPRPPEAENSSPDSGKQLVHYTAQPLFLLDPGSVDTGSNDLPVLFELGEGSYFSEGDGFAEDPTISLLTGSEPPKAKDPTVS
How it was run: as §1

SPIC = target: T2, SPIC (Homo sapiens, UniProt Q8N5J4 1-248); conditions: protein: recombinant; tags: N-terminal GST; dsDNA, one strand shown
T2 sequence: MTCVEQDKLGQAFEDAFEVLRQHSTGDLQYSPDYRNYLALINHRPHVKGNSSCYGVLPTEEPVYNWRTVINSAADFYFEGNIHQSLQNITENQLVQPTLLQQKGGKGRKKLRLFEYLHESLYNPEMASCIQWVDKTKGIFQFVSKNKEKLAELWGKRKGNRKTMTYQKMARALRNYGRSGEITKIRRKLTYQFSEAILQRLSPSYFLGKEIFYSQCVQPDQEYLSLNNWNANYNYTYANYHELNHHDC
How it was run: as §1

ELF4 = ELF4 (Homo sapiens, UniProt Q99607 1-663); conditions: protein: recombinant; tags: N-terminal GST; dsDNA, one strand shown
Chain of ELF4 (Q99607 whole entry): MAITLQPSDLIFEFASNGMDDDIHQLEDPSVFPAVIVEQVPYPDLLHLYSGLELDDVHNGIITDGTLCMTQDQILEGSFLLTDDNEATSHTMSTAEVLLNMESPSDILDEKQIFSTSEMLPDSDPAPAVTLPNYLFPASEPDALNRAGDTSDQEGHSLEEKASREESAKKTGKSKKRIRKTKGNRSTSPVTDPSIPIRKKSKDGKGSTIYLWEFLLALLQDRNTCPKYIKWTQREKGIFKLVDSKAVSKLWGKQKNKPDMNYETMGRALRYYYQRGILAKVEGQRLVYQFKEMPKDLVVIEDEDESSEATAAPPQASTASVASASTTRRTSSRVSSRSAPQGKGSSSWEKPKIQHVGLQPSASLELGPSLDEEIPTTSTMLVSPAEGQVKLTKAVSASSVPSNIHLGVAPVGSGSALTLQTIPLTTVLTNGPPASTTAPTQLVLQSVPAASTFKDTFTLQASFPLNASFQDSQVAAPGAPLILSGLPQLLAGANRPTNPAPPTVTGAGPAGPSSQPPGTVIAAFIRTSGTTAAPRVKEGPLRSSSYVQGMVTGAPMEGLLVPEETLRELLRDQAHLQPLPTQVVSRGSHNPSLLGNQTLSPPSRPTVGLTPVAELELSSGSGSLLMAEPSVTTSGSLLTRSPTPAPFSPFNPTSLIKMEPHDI
How it was run: as §1

ELK4 = target: T3, ELK4 (Homo sapiens, UniProt P28324-2 1-405); conditions: protein: recombinant; tags: N-terminal GST; dsDNA, one strand shown
T3 sequence: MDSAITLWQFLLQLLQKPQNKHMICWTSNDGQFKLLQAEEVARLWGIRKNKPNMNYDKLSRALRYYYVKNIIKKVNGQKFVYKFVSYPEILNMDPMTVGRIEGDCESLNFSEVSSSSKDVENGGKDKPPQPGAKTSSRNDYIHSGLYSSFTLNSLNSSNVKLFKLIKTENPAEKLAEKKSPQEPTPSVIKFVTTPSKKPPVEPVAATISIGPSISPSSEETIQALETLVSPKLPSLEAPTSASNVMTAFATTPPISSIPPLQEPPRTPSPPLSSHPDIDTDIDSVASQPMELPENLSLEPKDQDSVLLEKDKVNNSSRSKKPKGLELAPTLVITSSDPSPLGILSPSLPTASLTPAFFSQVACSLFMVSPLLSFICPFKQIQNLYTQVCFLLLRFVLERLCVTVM
How it was run: as §1

ETV2 = target: T4, ETV2 (Homo sapiens, UniProt O00321 1-342); conditions: protein: recombinant; tags: N-terminal GST; dsDNA, one strand shown
T4 sequence: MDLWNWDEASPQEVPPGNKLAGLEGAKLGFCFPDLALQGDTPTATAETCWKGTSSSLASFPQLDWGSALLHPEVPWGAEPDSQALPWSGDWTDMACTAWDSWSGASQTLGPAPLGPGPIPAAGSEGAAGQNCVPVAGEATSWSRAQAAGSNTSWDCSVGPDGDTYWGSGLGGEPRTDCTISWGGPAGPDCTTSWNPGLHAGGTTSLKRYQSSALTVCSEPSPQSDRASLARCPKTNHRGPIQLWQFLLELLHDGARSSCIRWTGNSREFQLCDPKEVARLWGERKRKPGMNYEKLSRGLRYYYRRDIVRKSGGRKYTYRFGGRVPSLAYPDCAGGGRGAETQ
How it was run: as §1

ELF3 = target: T5, ELF3 (Homo sapiens, UniProt P78545 1-371); conditions: protein: recombinant; tags: N-terminal GST; dsDNA, one strand shown
T5 sequence: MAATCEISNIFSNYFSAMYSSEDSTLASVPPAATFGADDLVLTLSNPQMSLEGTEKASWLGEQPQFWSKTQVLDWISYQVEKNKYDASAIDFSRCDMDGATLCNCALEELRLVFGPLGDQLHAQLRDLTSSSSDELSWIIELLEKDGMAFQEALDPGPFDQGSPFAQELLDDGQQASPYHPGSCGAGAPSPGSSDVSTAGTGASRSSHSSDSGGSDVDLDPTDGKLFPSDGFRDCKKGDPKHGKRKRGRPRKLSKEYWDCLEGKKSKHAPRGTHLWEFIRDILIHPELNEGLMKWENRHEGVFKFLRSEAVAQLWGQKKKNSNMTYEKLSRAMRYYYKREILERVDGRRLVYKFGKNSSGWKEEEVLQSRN
How it was run: as §1

CRX = CRX (Homo sapiens, UniProt O43186 1-299); conditions: protein: recombinant; tags: N-terminal GST; dsDNA, one strand shown
Chain of CRX (O43186 whole entry): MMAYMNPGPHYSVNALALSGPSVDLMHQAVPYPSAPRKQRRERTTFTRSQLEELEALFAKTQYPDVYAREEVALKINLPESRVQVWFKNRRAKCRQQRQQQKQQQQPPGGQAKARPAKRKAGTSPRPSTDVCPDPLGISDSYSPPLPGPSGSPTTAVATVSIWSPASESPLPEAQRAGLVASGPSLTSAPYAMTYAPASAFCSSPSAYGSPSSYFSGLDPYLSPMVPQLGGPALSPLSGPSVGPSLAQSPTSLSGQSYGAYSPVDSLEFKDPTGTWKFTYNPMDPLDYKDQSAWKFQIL
How it was run: as §1

Question: Which binding signal (FEV) does the source give for TTCAAC here?
Answer: Its binding signal is 1.29 fold enrichment (6-mer frequency, TF over GST control).

Question: And the binding signal (ETV5)?
Answer: The binding signal was 1.29 fold enrichment (6-mer frequency, TF over GST control).

Question: And the binding signal (HSF1)?
Answer: The binding signal was 1.14 fold enrichment (6-mer frequency, TF over GST control).

Question: What about the binding signal (SPIC) of the same sequence?
Answer: The binding signal was 1.24 fold enrichment (6-mer frequency, TF over GST control).

Question: And the binding signal (ELF4)?
Answer: The binding signal was 1.28 fold enrichment (6-mer frequency, TF over GST control).

Question: And the binding signal (ELK4)?
Answer: Its binding signal is 1.33 fold enrichment (6-mer frequency, TF over GST control).

Question: What about the binding signal (ETV2) of the same sequence?
Answer: Its binding signal is 1.31 fold enrichment (6-mer frequency, TF over GST control).

Question: What about the binding signal (ELF3) of the same sequence?
Answer: The binding signal was 1.38 fold enrichment (6-mer frequency, TF over GST control).

Question: What about the binding signal (CRX) of the same sequence?
Answer: Its binding signal is 1.15 fold enrichment (6-mer frequency, TF over GST control).
